Compound activity deposited in PubChem BioAssay by National Center for Advancing Translational Sciences (NCATS).
TGFb SMAD3 inh – inhibitors of TGF-b signaling. HepG2 CAGA-GFP TGF-b/SMAD3 reporter, GFP fluorescence, 18 h; TGF-beta stimulated, 500 pg/mL final. Potency, µM (top dose mostly 46.1 µM), for the others: at the top dose activity, negative = inhibition, usual class: inhibitors. hit rate 1.2% among 410,000. AID 588855; also: potency is read from the fitted curve at half-maximal effect; % is scaled to controls: 0 for no effect and ±100 for the full control effect; nearly all actives have a fitted effect of over 65% in size
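Per well, imaged GFP fluorescence of HEPG2 CAGA-GFP cells gives the signal; cells get compound, then TGF-beta (500 pg/mL final), 18 h at 37 degrees C; %Activity versus -TGF-beta and +DMSO controls.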
ATXN viability – cell viability loss in ATXN counter-screen. S2 cells (HEK-293 line with an ATXN2-luciferase reporter) viability, CellTiter-Fluor protease fluorescence, 24 h. Potency, µM (titrated, usually from 56.7 µM), usual class: cytotoxic. hit rate 0.49% among 400,000. AID 651635; also: potency is read from the fitted curve at half-maximal effect; nearly all actives have a fitted effect of over 40% in size
DRD3 antagonist – blocks the human D3 dopamine receptor | hit rate 2.5% among 360,000 | D3R cells, DiscoveRx beta-arrestin luminescence, antagonist mode; active compounds read low | AID 652054 | max response, negative = inhibition, % | P35462; in the data active = max response below about -50%; inconclusive = no clear call, values can overlap the other calls; also: % is scaled to controls: 0 for no effect and ±100 for the full control effect
Target sequence (P35462 whole entry, looked up): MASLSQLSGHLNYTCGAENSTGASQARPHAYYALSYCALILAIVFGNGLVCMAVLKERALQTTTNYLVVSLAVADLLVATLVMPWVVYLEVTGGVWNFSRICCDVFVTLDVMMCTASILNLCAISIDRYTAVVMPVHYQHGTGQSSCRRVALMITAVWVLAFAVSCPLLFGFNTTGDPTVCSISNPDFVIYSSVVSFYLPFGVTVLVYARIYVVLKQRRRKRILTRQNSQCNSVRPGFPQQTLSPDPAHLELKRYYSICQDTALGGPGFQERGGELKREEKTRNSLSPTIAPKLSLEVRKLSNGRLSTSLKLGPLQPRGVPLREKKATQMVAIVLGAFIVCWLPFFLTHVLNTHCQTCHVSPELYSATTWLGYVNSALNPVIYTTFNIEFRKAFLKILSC
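Cells plated overnight at 1500 cells/well, then exposed to library compounds with dopamine controls for 90 minutes at 37 degrees C. DiscoveRx reagent added for 30–60 minutes at room temperature; luminescence read, quantitative HTS format.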
HepG2 tox-1 – HepG2 cytotoxicity, counter-screen for TGF-b inhibitors; HepG2 CAGA-GFP viability, ATP luminescence, 18 h; Potency, µM (doses to about 46.1 µM), for inactives: at the top dose activity change, negative = cytotoxicity, usual class: cytotoxic; hit rate 0.76% among 410,000; also: potency is read from the fitted curve at half-maximal effect
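HepG2 CAGA-GFP cells (1000/well, DMEM with 1% FBS) received compound, then TGF-beta at 500 pg/mL final, and were incubated 18 hours at 37 degrees C. Viability was read by CellTiter-Glo luminescence. Media-only wells were set as complete cell-killing and DMSO as no toxicity.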
D3 ag – agonists of human D3 dopamine receptor; P35462; D3R DiscoveRx beta-arrestin cells, luminescence, 90 min; max activation, %; hit rate 0.58% among 410,000; in the data active = max activation above about 30%; also: 0% is about no effect
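Agonist-mode cell screen: cells plated at 1500/well and incubated overnight at 37 °C, then exposed to library compounds for 90 min at 37 °C. Detection reagent was added for 30–60 min at room temperature, and luminescence was read.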
ATXN2 expr inh – reduces ATXN2 reporter expression in HEK-293 cells. HEK-293 ATXN2-luciferase reporter, luminescence, 24 h. hit rate 0.72% among 360,000. Potency, µM (doses to about 57 µM), inactives show at the highest dose activity change, negative = inhibition, hits mostly inhibitors; also: potency is read from the fitted curve at half-maximal effect; % is scaled to controls: 0 for no effect and ±100 for the full control effect; nearly all actives have a fitted effect of over 55% in size
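qHTS (up to 57 uM final) was run with 24 h compound exposure of reporter cells at 37 °C. Each well was multiplexed: SteadyGlo luminescence measured ATXN2-luciferase expression after a fluorogenic Gly-Phe-AFC viability readout (25 uM final).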
TGFb confirm – TGF-b pathway inhibition, cherry-pick retest. hit rate 63% among 1,600. Potency, µM (titrated, usually from 46.1 µM), for the others: top-dose activity, negative = inhibition, most hits filed as inhibitors. AID 720534. shares compounds with TGFb SMAD3 inh. HepG2 CAGA-GFP TGF-b reporter, GFP fluorescence, 18 h; cells stimulated with TGF-beta, 500 pg/mL; also: potency is read from the fitted curve at half-maximal effect; % is scaled to controls: 0 for no effect and ±100 for the full control effect; nearly all actives have a fitted effect of over 65% in size
HepG2 tox-2 – toxic to HepG2 cells in TGF-b counterscreen. hit rate 27% among 1,600. AID 720535. shares compounds with TGFb SMAD3 inh. HepG2 CAGA-GFP viability, ATP luminescence, 18 h; cells stimulated with TGF-beta, 500 pg/mL. Potency, µM (highest dose often 46.1 µM), for inactives: at the top dose activity, negative = cytotoxicity, hits mostly inhibitors; also: potency is read from the fitted curve at half-maximal effect; % is scaled to controls: 0 for no effect and ±100 for the full control effect; nearly all actives have a fitted effect of over 70% in size
TGFb CCL64 inh – blocks TGF-b signaling in CCL64 reporter cells | hit rate 41% among 1,600 | CCL64 CAGA-GFP reporter, TGF-b stimulated, GFP fluorescence, 18 h | Potency, µM (series often up to 46.1 µM), without a hit: at the top dose activity, negative = inhibition, actives largely listed as inhibitors | shares compounds with TGFb SMAD3 inh; also: potency is read from the fitted curve at half-maximal effect; nearly all actives have a fitted effect of over 65% in size
COP TGFb inh – blocks TGF-b signaling in HepG2 COP reporter; HepG2 COP-GFP TGF-b reporter, GFP fluorescence, 18 h; cells stimulated by added recombinant TGF-beta; hit rate 3% among 1,600; Potency, µM (doses to about 46.1 µM), for inactives: at the top dose activity, negative = inhibition, actives largely listed as inhibitors; AID 720537; shares compounds with TGFb SMAD3 inh; also: potency is read from the fitted curve at half-maximal effect; nearly all actives have a fitted effect of over 70% in size
Starred values were filed as active, the others as inactive; i = inactive; u = inconclusive; x = no result given; [ ] = dose if it differs, or a comment. Only some compounds are listed: those with a hit (about 4.7% of all), similar ones and a draw of the others. Unless noted, calls follow the shape of the dose curve; as a rule, active = well fitted curve in the direction sought with a large enough effect; inconclusive = small, poorly fitted or top-dose-only effect, or another doubt; inactive = no such curve, though single readings can be large; an effect the other way counts as inactive or inconclusive.

SMILES	TGFb SMAD3 inh	ATXN viability	DRD3 antagonist	HepG2 tox-1	D3 ag	ATXN2 expr inh	TGFb confirm	HepG2 tox-2	TGFb CCL64 inh	COP TGFb inh
COC(=O)c1c(NC(=O)c2ccc([N+](=O)[O-])o2)sc2c1CCN(C(C)C)C2	20µM*	u	u	-8%	-4	u	2.6µM*	10µM*	26µM*	36%
COc1cccc2c1C(CO)N1C(C#N)C3CC(C(=O)O)C(C1C2)N3C (centres undefined)	1.3µM*	i	-8	16%	-5	0.28µM*	0.65µM*	0.52µM*	7.3µM*	-4%
CCOc1cc(CNCCSc2nnnn2C)cc(Cl)c1OCc1ccc(Cl)cc1	u	x	x	-118%	-28	x	x	x	x	x
O=C(c1cc(-c2ccc(Br)cc2)nc2ccccc12)N1CCN(c2ccccc2O)CC1	11µM*	i	0	-2%	11	12%	6.5µM*	u	u	2%
COc1cccc(CN2CCC2(C)C(=O)Nc2cccc3cccnc23)c1F (centres undefined)	10µM*	u	3	-44%	-3	u	u	-12%	u	15%
CC(C)OC(=O)c1c(-c2ccccc2)c(-c2ccccc2)nn(C)c1=O	u	u	x	-32%	12	-18%	x	x	x	x
COc1ccc(-c2[nH]ncc2-c2ccc(Cl)cc2)c(O)c1	10µM*	i	-10	-61%	-11	5%	u	-20%	u	24%
CCCCCCN(CCCCCC)c1ccc(/C=C/c2ccnc3ccccc23)cc1	16%	x	x	-28%	x	x	x	x	x	x
Cc1cc(C)n(Cc2cccc(C(=O)NCC3Cc4cccc(-c5ncccn5)c4O3)c2)n1 (centres undefined)	x	i	x	x	x	x	x	x	x	x
COc1ccc2[nH]c3c(c2c1)CCN1C(=O)C(CC(=O)NCCC2=CCCCC2)C[C@H](C(=O)N(C(C)C)C(C)C)[C@@]31C (some centres undefined)	10µM*	u	-3	-70%	30*	u	u	-20%	u	39%
Cc1csc2c(N3CCN(C(=O)c4ccc(C(C)(C)C)cc4)CC3)ncnc12	11µM*	i	29	-38%	14	x	9.2µM*	-21%	u	11%
O=C1NC[C@@H](CCCCN2C[C@H](Cc3ccccc3)N(Cc3ccccc3)C(=O)C2=O)N(CC2CCCCC2)C1=O	x	i	-22	x	-9	8%	x	x	x	x
COc1ccc(NC(=O)C2CCC(CNS(=O)(=O)c3cccc4nsnc34)CC2)cc1OC (centres undefined)	u	i	x	-71%	7	-1%	x	x	x	x
O=C(Nc1cccc(NC(=O)c2ccc([N+](=O)[O-])o2)c1)c1ccco1	4µM*	u	-8	11µM*	1	-26%	6.5µM*	u	16µM*	u
Cc1cc(C)c(OCC(=O)Nc2nc(-c3ccccn3)cs2)c(C)c1	10µM*	u	8	-35%	8	u	u	-29%	u	31%
COc1ccc2c(c1)c(N1CCCC1=O)c(C(=O)Nc1ccc(Cl)cc1C)n2C	13%	i	x	-9%	-6	-23%	x	x	x	x
CN(C)c1cc(NC(=O)CNC(C)(C)C)c(O)c2c1C[C@H]1C[C@H]3[C@H](N(C)C)C(=O)C(C(N)=O)=C(O)[C@@]3(O)C(=O)C1=C2O	x	x	x	x	8	x	x	x	x	x
CN(C)C(=O)c1cccc(-c2cc(NC=O)c3ncc(-c4ccc(F)cc4)n3c2)c1	8.9µM*	i	0	-15%	-9	0%	5.2µM*	-13%	u	17%
O=[N+]([O-])c1cccc2nc3ccccc3c(NCCCn3ccnc3[N+](=O)[O-])c12	0.11µM*	u	u	-5%	-15	0.27µM*	0.1µM*	0.21µM*	0.16µM*	24%
COc1ccccc1NC(=O)c1nnn(Cc2ccccc2)c1NC(=O)C(F)(F)F	6%	i	-22	7%	-13	19%	x	x	x	x
Cc1c(C(=O)Oc2cccc3cccnc23)cccc1[N+](=O)[O-]	u	i	u	-42%	-9	-26%	-10%	0%	u	-12%
CC(C)(C)c1ccc(Cn2nnc3c(=O)[nH]c(C4CCN(C(=O)c5ccco5)CC4)nc32)cc1	13µM*	i	8	-20%	32*	-19%	18µM*	u	-21%	4%
CC(=O)N1CCN(c2ccc(NC(=S)NC(=O)COc3ccc(C(C)(C)C)cc3)cc2)CC1	u	i	2	-49%	6	-30%	4.6µM*	u	-11%	-1%
CC(=O)N1CCc2c(sc3c2c(=O)n(-c2ccc(C)cc2)c(=O)n3Cc2c(F)cccc2Cl)C1	-5%	i	x	-6%	-13	-7%	x	x	x	x
COC(=O)c1sc(NC(=O)c2ccc([N+](=O)[O-])o2)c(C#N)c1C	4.5µM*	u	-16	-54%	0	x	7.3µM*	10µM*	15µM*	41%
SMILES	TGFb SMAD3 inh	ATXN viability	DRD3 antagonist	HepG2 tox-1	D3 ag	ATXN2 expr inh	TGFb confirm	HepG2 tox-2	TGFb CCL64 inh	COP TGFb inh
CCN1CCCC1CNC(=O)c1cc2ccc(OC)cc2[nH]1 (centres undefined)	0%	i	-15	10%	-8	7%	x	x	x	x
CS(=O)(=O)c1ccc(C(=O)OCC(=O)NC(=O)C2CCCCC2)cc1[N+](=O)[O-]	10µM*	x	u	-116%	-8	x	12µM*	u	u	u
Cc1nc(-c2ccc(S(=O)(=O)N3CCCN(CCc4ccccc4)CC3)s2)cs1	8.9µM*	i	-22	-19%	-12	-10%	8.2µM*	u	u	65%
COc1ccc(NC(=O)C2(C)CCN2Cc2csc3ccccc23)cc1OC (centres undefined)	2%	u	51	-18%	16	u	x	x	x	x
CCc1ccc2c(c1)C(=O)c1ccccc1C2=O	2%	i	14	9%	2	72%	x	x	x	x
O=C(COc1cccc(F)c1)N[C@@H](Cc1ccccc1)c1nc2ccccc2[nH]1	u	i	-6	-28%	2	x	u	-10%	-13%	-12%
